Compounds with a hit are over-represented: about 9% of the library has one in this group of screens.
BAZ2B inh: inhibitors of human BAZ2B bromodomain | actives 4.4% (n = 360,000) | Potency, µM (titrated, usually from 114 µM), for inactives: at the top dose activity change, negative = inhibition, usual class: inhibitors | AID 504333 | AlphaScreen BAZ2B-H3K14Ac peptide displacement | Q9UIF8; further: on the % scale 0 is the no-effect control and ±100 the full control effect; nearly all actives have a fitted effect of over 60% in size
Target sequence (Q9UIF8 whole entry, looked up): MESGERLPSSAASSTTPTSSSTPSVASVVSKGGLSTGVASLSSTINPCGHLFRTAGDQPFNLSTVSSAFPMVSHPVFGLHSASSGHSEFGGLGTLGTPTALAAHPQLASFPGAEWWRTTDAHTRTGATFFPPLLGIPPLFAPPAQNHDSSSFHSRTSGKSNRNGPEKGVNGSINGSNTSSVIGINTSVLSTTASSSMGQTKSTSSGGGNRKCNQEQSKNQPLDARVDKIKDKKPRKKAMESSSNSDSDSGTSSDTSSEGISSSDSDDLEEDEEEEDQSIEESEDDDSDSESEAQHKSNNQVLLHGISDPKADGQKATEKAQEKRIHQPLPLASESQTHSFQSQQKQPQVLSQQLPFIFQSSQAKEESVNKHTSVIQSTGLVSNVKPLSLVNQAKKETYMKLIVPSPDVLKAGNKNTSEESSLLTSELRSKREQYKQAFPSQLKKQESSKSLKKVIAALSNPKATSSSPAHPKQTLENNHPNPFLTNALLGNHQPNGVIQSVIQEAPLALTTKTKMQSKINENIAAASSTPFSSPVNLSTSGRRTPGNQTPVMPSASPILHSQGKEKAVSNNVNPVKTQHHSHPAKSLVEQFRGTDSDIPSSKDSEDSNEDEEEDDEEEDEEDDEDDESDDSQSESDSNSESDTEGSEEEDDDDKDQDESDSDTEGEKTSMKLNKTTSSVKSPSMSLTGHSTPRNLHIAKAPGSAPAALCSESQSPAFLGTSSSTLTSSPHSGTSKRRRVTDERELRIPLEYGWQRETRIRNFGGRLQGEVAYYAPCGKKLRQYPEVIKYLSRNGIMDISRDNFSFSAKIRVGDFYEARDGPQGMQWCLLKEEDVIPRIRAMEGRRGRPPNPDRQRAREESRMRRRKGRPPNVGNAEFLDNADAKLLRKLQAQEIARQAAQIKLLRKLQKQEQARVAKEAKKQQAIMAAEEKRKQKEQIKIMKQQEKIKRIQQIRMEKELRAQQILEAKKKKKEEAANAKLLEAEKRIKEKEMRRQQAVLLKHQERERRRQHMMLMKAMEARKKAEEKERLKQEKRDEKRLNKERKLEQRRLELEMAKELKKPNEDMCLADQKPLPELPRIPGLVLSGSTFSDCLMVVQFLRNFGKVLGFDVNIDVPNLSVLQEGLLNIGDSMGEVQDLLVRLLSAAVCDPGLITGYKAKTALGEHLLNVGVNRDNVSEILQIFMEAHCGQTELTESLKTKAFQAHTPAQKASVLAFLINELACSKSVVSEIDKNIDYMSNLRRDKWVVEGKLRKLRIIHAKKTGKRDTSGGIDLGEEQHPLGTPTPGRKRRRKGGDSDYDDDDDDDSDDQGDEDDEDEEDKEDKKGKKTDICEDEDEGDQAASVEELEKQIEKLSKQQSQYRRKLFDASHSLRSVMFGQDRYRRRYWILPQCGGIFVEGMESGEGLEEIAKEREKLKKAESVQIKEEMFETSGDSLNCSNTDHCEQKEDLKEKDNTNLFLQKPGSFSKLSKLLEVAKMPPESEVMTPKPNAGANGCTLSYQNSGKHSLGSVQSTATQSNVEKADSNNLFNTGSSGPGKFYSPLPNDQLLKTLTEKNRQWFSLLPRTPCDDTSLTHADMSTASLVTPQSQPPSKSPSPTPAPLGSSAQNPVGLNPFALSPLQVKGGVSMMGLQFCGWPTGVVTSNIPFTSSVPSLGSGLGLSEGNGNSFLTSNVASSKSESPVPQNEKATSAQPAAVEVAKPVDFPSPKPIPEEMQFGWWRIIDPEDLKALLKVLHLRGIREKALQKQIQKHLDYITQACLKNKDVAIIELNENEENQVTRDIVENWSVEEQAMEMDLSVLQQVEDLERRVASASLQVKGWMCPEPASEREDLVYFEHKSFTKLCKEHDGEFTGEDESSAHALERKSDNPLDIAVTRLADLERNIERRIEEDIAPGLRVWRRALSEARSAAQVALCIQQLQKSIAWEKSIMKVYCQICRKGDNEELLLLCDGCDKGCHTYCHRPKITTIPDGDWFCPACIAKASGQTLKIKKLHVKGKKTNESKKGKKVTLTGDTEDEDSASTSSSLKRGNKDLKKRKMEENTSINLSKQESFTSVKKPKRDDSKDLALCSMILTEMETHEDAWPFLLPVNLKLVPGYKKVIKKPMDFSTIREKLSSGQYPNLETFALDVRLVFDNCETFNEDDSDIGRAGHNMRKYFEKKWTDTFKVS
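AlphaScreen luminescence quantifies BAZ2B engagement of H3K14Ac peptide; the protein and biotinylated peptide are both at 50 nM final, buffer PBS pH 7.4 with 0.01% Tween-20, all steps at room temperature.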
12-LOX inh: blocks human arachidonate 12S-lipoxygenase. P18054. purified 12hLO, xylenol orange hydroperoxide absorbance. Potency, µM (doses to about 108 µM), for the others: top-dose activity change, negative = inhibition, actives largely listed as inhibitors. actives 1.1% (n = 580,000). AID 1671190; further: on the % scale 0 is the no-effect control and ±100 the full control effect
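Purified human 12hLO (150 nM final) in 25 mM Hepes, 0.01% Triton X-100, pH 7.0 was preincubated 15 min at room temperature with compound. Then 40 uM arachidonic acid was added, 30 min. Hydroperoxide was read by Fe-XO absorbance ratio 573/405 nm.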
G9a block: blocks human histone lysine methyltransferase G9a | actives 8.8% (n = 350,000) | Potency, µM (series often up to 102 µM), inactives show at the top dose activity, negative = inhibition, most hits filed as inhibitors | G9a H3K9 monomethylation, AlphaScreen, 2 h | AID 504332; further: on the % scale 0 is the no-effect control and ±100 the full control effect; nearly all actives have a fitted effect of over 75% in size
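G9a (20 nM) preincubated 15 min RT with compounds, then 500 nM biotinylated H3K9 peptide and 20 uM SAM added; 2 h RT reaction. Monomethyl-H3K9 product detected by AlphaScreen with anti-H3K9me1 antibody, streptavidin donor and anti-rabbit IgG acceptor beads.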
PLK1 PBD block: inhibitors of human PLK1 polo-box domain binding; P53350; Plk1 PBD binding of FITC phosphopeptide, fluorescence polarization; Potency, µM, for inactives: max response, negative = inhibition, hits mostly inhibitors; actives 2.8% (n = 360,000); further: series mostly up to about 57 µM; on the % scale 0 is the no-effect control and ±100 the full control effect; nearly all actives have a fitted effect of over 65% in size
HP1b chromo inh: HP1-beta chromodomain-methylated histone interaction inhibition; P83916; AlphaScreen HP1-beta / biotin-H3K9me3 peptide binding; actives 0.56% (n = 390,000); Potency, µM (series often up to 114 µM), inactives show top-dose activity change, negative = inhibition, usual class: inhibitors; further: nearly all actives have a fitted effect of over 70% in size
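AlphaScreen: HP1-beta (50 nM) preformed 30 min with biotin-H3(1-18)K9me3 peptide (50 nM) in PBS pH 7.4, 0.01% Tween-20. Compound added for 30 min at RT, then streptavidin donor/nickel chelate acceptor beads (10 ug/mL) for 30 min.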
JMJD2A Tudor: JMJD2A Tudor domain (human) inhibition; O75164; AlphaScreen JMJD2A-Tudor / H3K4me3 peptide binding; Potency, µM (series often up to 114 µM), for the others: at the top dose activity change, negative = inhibition, usual class: inhibitors; actives 4.4% (n = 390,000); further: on the % scale 0 is the no-effect control and ±100 the full control effect; nearly all actives have a fitted effect of over 50% in size
An asterisk follows results filed as active; [ ] = dose if it differs, or a comment. The call rests on the fitted dose curve; in most records, active means well fitted curve in the direction sought with a large enough effect; inconclusive means small, poorly fitted or top-dose-only effect, or another doubt; inactive means no such curve, though single readings can be large; an effect the other way counts as inactive or inconclusive. Potency means the concentration at half of the fitted maximal effect.

How did COc1ccc(C(=O)NC(=S)NNC(=O)[C@H]2C[C@@H]2c2ccccc2)cc1OC do in these assays?
BAZ2B inh: 0%; 12-LOX inh: inconclusive; G9a block: 45µM*; PLK1 PBD block: -12%; HP1b chromo inh: -3%; JMJD2A Tudor: -25%

How did Cc1ccc(-c2cc(N)nc(-c3ccccc3)c2)cc1 do in these assays?
BAZ2B inh: -1%; 12-LOX inh: inconclusive; G9a block: 18%; PLK1 PBD block: -3%; HP1b chromo inh: 18%; JMJD2A Tudor: -11%

What do the screens show for `O=C(COc1ccccc1)NS(=O)(=O)c1ccccc1`?
BAZ2B inh: -16%; 12-LOX inh: -13%; G9a block: 3.5µM*; PLK1 PBD block: -4%; HP1b chromo inh: 31%; JMJD2A Tudor: -6%

Results for C#CCOCCOCCOCCNc1nc(N2CCN(C(=O)CCCCCCCCCCNC(=O)[C@H](CO)n3cc(CCCCCN)nn3)CC2)nc(N2CCN(C(=O)CCCCCCCCCCNC(=O)[C@H](CCCN=C(N)N)n3cc(C[C@@H](C)CC)nn3)CC2)n1 ?
BAZ2B inh: 50µM*; G9a block: 3%[2.33 µM]

Results for Cc1ccc(/C=C/C(=O)OCC(=O)Nc2cccc(S(=O)(=O)N(C)C)c2)o1 ?
BAZ2B inh: 79µM*; 12-LOX inh: 0%; G9a block: inconclusive; PLK1 PBD block: -8%; HP1b chromo inh: -25%; JMJD2A Tudor: -29%

How did O=[N+]([O-])c1ccc(Cl)c(S(=O)(=O)Nc2cccc(-c3ccc(N4CCOCC4)nn3)c2)c1 do in these assays?
BAZ2B inh: -29%; 12-LOX inh: -18%; G9a block: 50µM*; PLK1 PBD block: -7%; HP1b chromo inh: 9%; JMJD2A Tudor: -16%

What do the screens show for `COc1ccc(CNC(=O)c2cc3ccccc3oc2=O)cc1OC`?
12-LOX inh: -4%

Results for COC(=O)c1sccc1-n1cc2c(c1-c1ccccc1)c(=O)n(C)c(=O)n2C ?
12-LOX inh: -6%; PLK1 PBD block: -15%

What do the screens show for `C[C@@H](C(=O)OCC(=O)Nc1cc(S(=O)(=O)N2CCOCC2)ccc1Cl)N1C(=O)C2CCCCC2C1=O` (some centres not stated)?
BAZ2B inh: -3%; 12-LOX inh: -20%; G9a block: -1%[59 µM]; PLK1 PBD block: 3%; HP1b chromo inh: 35%; JMJD2A Tudor: -6%

How did Cc1ccc2oc(=O)c(/C=C(\O)c3ccccc3)nc2c1 do in these assays?
BAZ2B inh: -32%; 12-LOX inh: inconclusive; G9a block: 7.9µM*; PLK1 PBD block: -16%; HP1b chromo inh: 61%; JMJD2A Tudor: -23%

What do the screens show for `COc1ccc(/C=C(\C#N)C(=O)Nc2ccccc2C(=O)O)cc1OC(=O)c1ccccc1Cl`?
12-LOX inh: 40µM*

What do the screens show for `O=c1oc(-c2ccccc2)nc2sc3c(c12)CCC3`?
BAZ2B inh: 50µM*; 12-LOX inh: inconclusive; G9a block: -17%; PLK1 PBD block: -13%; HP1b chromo inh: 4%; JMJD2A Tudor: -27%

How did C=CCn1c(SCc2nc3sc(C(=O)O)c(C)c3c(=O)[nH]2)nnc1-c1ccccc1 do in these assays?
BAZ2B inh: inconclusive; 12-LOX inh: -23%; G9a block: inconclusive; PLK1 PBD block: -24%; HP1b chromo inh: 30%; JMJD2A Tudor: 25µM*

How did O=C(CCN1C(=O)/C(=C\c2cccc(Br)c2)SC1=S)NCCCN1CCOCC1 do in these assays?
BAZ2B inh: inconclusive; 12-LOX inh: -22%; G9a block: 45µM*; PLK1 PBD block: inconclusive; HP1b chromo inh: -25%; JMJD2A Tudor: inconclusive

How did CCOC(=O)C1=C(C)NC2=C(C(=O)CCC2)C1c1ccc(N(C)C)cc1 (configuration not stated) do in these assays?
BAZ2B inh: -35%; 12-LOX inh: 24%; G9a block: inconclusive; PLK1 PBD block: -9%; HP1b chromo inh: -6%; JMJD2A Tudor: -32%

How did C/C(=N\NC(=S)NCC(C)(C)C)c1cc(F)cc(F)c1O do in these assays?
BAZ2B inh: 7.1µM*; 12-LOX inh: inconclusive; G9a block: -1%; PLK1 PBD block: -8%; HP1b chromo inh: 9%; JMJD2A Tudor: -25%

Results for Cc1cccc(NC(=O)c2cnc3n(c2=O)CCS3)c1 ?
BAZ2B inh: 1%; 12-LOX inh: 1%; G9a block: -17%[59 µM]; PLK1 PBD block: -4%; HP1b chromo inh: 30%; JMJD2A Tudor: -8%

Results for Cc1ncoc1C(=O)N1CCCN(S(C)(=O)=O)C(c2ccccc2)CC(=O)NCC1 (configuration not stated) ?
12-LOX inh: 16%

Results for N#Cc1c(C(F)(F)F)cc(-c2cccc(Cl)c2)[nH]c1=O ?
BAZ2B inh: 26%; 12-LOX inh: 6%; G9a block: 20%[59 µM]; PLK1 PBD block: 21µM*; HP1b chromo inh: 98%; JMJD2A Tudor: inconclusive

What do the screens show for `CCOC(=O)C1CCN(C(C(=O)Nc2ccc3c(c2)OCCO3)c2ccccc2)CC1` (configuration not stated)?
BAZ2B inh: inconclusive; 12-LOX inh: 24%; G9a block: 6%[12.7 µM]; PLK1 PBD block: 4%; HP1b chromo inh: 8%; JMJD2A Tudor: -15%

How did Cc1cccc(NS(=O)(=O)c2ccc(C(=O)NCC(c3ccco3)N3CCCCC3)cc2)c1C (configuration not stated) do in these assays?
BAZ2B inh: -29%; 12-LOX inh: -8%; G9a block: -40%; PLK1 PBD block: 0%; HP1b chromo inh: inconclusive; JMJD2A Tudor: -35%

How did CCOc1ccc(NC(=O)[C@@H](NC(=O)c2ccco2)C(C)C)cc1 do in these assays?
BAZ2B inh: -8%; 12-LOX inh: -28%; G9a block: 19%; PLK1 PBD block: -26%; HP1b chromo inh: 56%; JMJD2A Tudor: -22%

Results for CCc1nnc(NC(=O)Cc2ccc(OC)cc2)s1 ?
BAZ2B inh: -17%; 12-LOX inh: 14%; G9a block: 7%[59 µM]; PLK1 PBD block: -1%; HP1b chromo inh: 19%; JMJD2A Tudor: -10%

Results for Cc1cc2nc(N)sc2cc1C ?
BAZ2B inh: 4%; 12-LOX inh: 9%; G9a block: -4%[59 µM]; PLK1 PBD block: -2%; HP1b chromo inh: 36%; JMJD2A Tudor: -12%

How did Cn1cc(CC(=O)Nc2ccc(Nc3cccnc3)c(Br)c2)c2ccccc21 do in these assays?
12-LOX inh: 1%

What do the screens show for `CN1C(=O)/C(=C2\SC(N3CCCCCC3)=NC2=O)c2ccccc21`?
BAZ2B inh: inconclusive; 12-LOX inh: -20%; G9a block: 40µM*; PLK1 PBD block: -11%; HP1b chromo inh: inconclusive; JMJD2A Tudor: 40µM*

What do the screens show for `COc1ccc(-c2cc(C(F)(F)F)n3nc(C(=O)Nc4cc(C)ccc4C)cc3n2)cc1`?
BAZ2B inh: -3%; 12-LOX inh: -6%; G9a block: -1%[59 µM]; HP1b chromo inh: 56%; JMJD2A Tudor: 3%

Screening data (PubChem)
